A short description of assay [1]: Nuclear factor erythroid 2-related factor 2/antioxidant responsive element (Nrf2/ARE) small molecule agonists: qHTS cell viability counter screen in human keratinocytes (AID 1919968; active = well fitted curve in the direction sought with a large enough effect in the repeat runs; an effect the other way counts as inactive or inconclusive; also: nearly all actives have a fitted effect of over 55% in size; also: potency is read from the fitted curve at half-maximal effect). In outline:
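Parallel cytotoxicity read: KeratinoSens HaCaT cells, compound treatment 23 h, viability by CellTiter-Fluor fluorescence 1 h post-reagent.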

Assay [2] is described as follows: Nuclear factor erythroid 2-related factor 2/antioxidant responsive element (Nrf2/ARE) small molecule agonists: luciferase reporter gene qHTS assay in human keratinocytes (AID 1919969). Also: nearly all actives have a fitted effect of over 35% in size.
Assay [3] has as its target Gonadotropin-releasing hormone receptor (Homo sapiens) (UniProt P30968). As to the kind of experiment: Human gonadotropin-releasing hormone receptor (GnRHR) small molecule agonists, calcium flux assay in GnRHR-HEK293 cells (AID 1920063). Also: nearly all actives have a fitted effect of over 35% in size. Summed up:
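Calcium flux, agonist mode, human GnRHR stably integrated in HEK293; dye 1 h at 37 C before compound; Ex/Em=480/540 kinetic read, 3 min; 15 concentrations, triplicate.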
On the technique in general: Calcium assays in cells follow changes in intracellular calcium, usually with a dye or a luminescent sensor.

In assay [4] the target is KiSS-1 receptor (Homo sapiens) (UniProt Q969F8). Description: Human kisspeptin (KISS1R) small molecule agonists, calcium flux assay in KISS1R-HEK293 cells (AID 1920064; active = well fitted curve in the direction sought with a large enough effect in the repeat runs; an effect the other way counts as inactive or inconclusive). In outline:
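Triplicate 15-concentration series were applied to dye-loaded human KISS1R HEK293 cells, and agonist-evoked calcium fluorescence was captured for 3 min.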

A short description of assay [5]: G protein-coupled receptor (GPCR) small molecule agonists, calcium flux assay: HEK293 wild type cell line counter screen (AID 1920065). Summed up:
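Non-specific calcium responders were flagged by adding DMSO-dissolved compounds to dye-loaded cells and reading 480/540 nm fluorescence each second for 3 min; ATP served as positive control.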

Assay [6] can be described thus: p53 small molecule agonists, cell-based qHTS assay with human liver microsomes (AID 1963577).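 Also: p53 response element beta-lactamase reporter cells with liver microsomes plus NADPH.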 In outline:
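Compounds act here after metabolic activation: human liver microsomes and NADPH, both at 0.5 mg/mL final, were co-added to p53RE-bla cells. Incubation ran 16 h at 37 C, followed by LiveBLAzer detection.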
Background: qHTS replaces the single test concentration by a dilution series.

The nature of assay [7]: p53 small molecule agonists, cell-based qHTS assay with rat liver microsomes: qHTS cell viability counter screen (AID 1963580). Also: nearly all actives have a fitted effect of over 45% in size. Summed up: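 Counter screen for cytotoxicity under metabolic activation: rat liver microsomes and NADPH, 0.5 mg/mL final each, added with compounds to p53RE-bla HCT-116 cells; 16 h at 37 C, then ATP luminescence read.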
Assay [8] can be described thus: p53 small molecule agonists, cell-based qHTS assay: qHTS cell viability counter screen (AID 1963581). Also: nearly all actives have a fitted effect of over 45% in size. Summed up:
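Multiplexed with the reporter read, a CellTiter-Glo step (30 min, room temperature) gauges ATP-based viability of HCT-116 p53RE-bla cells after 16 h compound incubation at 37 C.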

A short description of assay [9]: p53 small molecule agonists, cell-based qHTS assay (AID 1963582; active = well fitted activation curve with a large enough effect in the signal ratio in the repeat runs, not every such curve was filed as active; the % refers to the signal ratio). Summed up: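 Beta-lactamase reporter cells (p53RE-bla) treated with compounds for 16 h at 37 C; FRET substrate, 2 h, room temperature; fluorescence intensity.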
The target in assay [10] is 5-hydroxytryptamine receptor 2A (Homo sapiens) (UniProt P28223). Description: 5-hydroxytryptamine receptor 2A (HTR2A) small molecule antagonists, cell-based qHTS assay (AID 1963586). Also: nearly all actives have a fitted effect of over 45% in size. In outline:
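CHO cells stably expressing human HTR2A were plated for 18 h at 37 C, then loaded with calcium dye for 1 h. Compounds were preincubated 5 min at room temperature before DOI (4 nM solution) was added. Kinetic fluorescence was read for 3 min.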

Assay [11] addresses Muscarinic acetylcholine receptor M1 (Homo sapiens) (UniProt P11229). As to the kind of experiment: Cholinergic receptor muscarinic 1 (CHRM1) small molecule antagonists, cell-based qHTS assay (AID 1963588). Also: nearly all actives have a fitted effect of over 40% in size. Also: potency is read from the fitted curve at half-maximal effect. Summed up: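 Compounds were tested at 15 concentrations in three independent runs. Dye-loaded CHRM1-CHO cells were exposed 5 min at room temperature before stimulation by acetylcholine added at 50nM. Intracellular calcium was read kinetically on FDSS for 3 min.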

The target is the same in assay [12]. As to the kind of experiment: Cholinergic receptor muscarinic 1 (CHRM1) small molecule agonists, cell-based qHTS assay (AID 1963589). Also: nearly all actives have a fitted effect of over 35% in size. Summed up:
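qHTS, 15-point titration, 3 independent runs: compounds pin-transferred onto dye-loaded CHRM1-CHO cells (human M1), calcium fluorescence followed every second to detect agonism.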

Assay [13] is described as follows: cAMP Responsive Elements (CRE) small molecule agonists, cell-based qHTS assay (AID 1963590). Summed up:
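Quantitative HTS for CRE agonists: HEK 293T CRE-bla cells, overnight plating, 3 h compound incubation at 37 C/5% CO2, then 2 h room-temperature LiveBLAzer B/G FRET substrate loading.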

Assay [14] addresses Beta-2 adrenergic receptor (Homo sapiens) (UniProt P07550). Description: Adrenergic beta2 receptor (ADRB2) small molecule antagonists, cell-based qHTS assay (AID 1963592). Also: nearly all actives have a fitted effect of over 50% in size. Also: potency is read from the fitted curve at half-maximal effect. In outline:
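Assay format: CHO-ADRB2 cells, 18-20hr seeding at 37C/5% CO2, then compound plus 1nM isoproterenol agonist mix for 0.5hr RT. Homogeneous time-resolved fluorescence cAMP detection after 1hr, expressed as 665/615 nm ratio.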

Assay [15] has the same target. As to the kind of experiment: Adrenergic beta2 receptor (ADRB2) small molecule agonists, cell-based qHTS assay (AID 1963593).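 Also: CHO cells stably overexpressing human ADRB2.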 In outline:
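CHO cells stably over-expressing ADRB2 were plated overnight at 37C, then dosed with compounds plus a stimulation mix containing 100uM IBMX and 25uM Ro-20-1724 for 0.5hr at room temperature. cAMP was measured by HTRF competition, 1hr.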

For assay [16], the target named is D(2) dopamine receptor (Homo sapiens) (UniProt P14416). As to the kind of experiment: Dopamine D2 receptor (DRD2) small molecule agonists, cell-based qHTS assay (AID 1963594). Also: nearly all actives have a fitted effect of over 35% in size. In outline: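 HEK293 cells stably expressing DRD2 were cultured 24 h at 37 C, then given Ro20-1724 (0.1 mM final) and compounds for 10 min at room temperature. NKH477 (200nM) was then added for 30 min. cAMP was read by HTRF.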
Chain of D(2) dopamine receptor (Homo sapiens) (P14416 whole entry, looked up): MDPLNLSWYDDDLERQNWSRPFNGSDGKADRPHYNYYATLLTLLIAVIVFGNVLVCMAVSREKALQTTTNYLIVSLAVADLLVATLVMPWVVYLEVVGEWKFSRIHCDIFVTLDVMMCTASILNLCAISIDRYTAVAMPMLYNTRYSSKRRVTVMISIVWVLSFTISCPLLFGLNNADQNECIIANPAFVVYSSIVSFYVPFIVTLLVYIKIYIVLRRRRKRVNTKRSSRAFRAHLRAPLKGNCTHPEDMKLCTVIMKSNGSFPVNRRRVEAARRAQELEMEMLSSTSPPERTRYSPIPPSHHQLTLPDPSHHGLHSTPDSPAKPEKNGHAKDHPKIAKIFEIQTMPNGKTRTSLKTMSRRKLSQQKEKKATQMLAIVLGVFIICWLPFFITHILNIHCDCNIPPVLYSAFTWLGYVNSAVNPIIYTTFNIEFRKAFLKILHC

The target is the same in assay [17]. As to the kind of experiment: Dopamine D2 receptor (DRD2) small molecule antagonists, cell-based qHTS assay (AID 1963595; active = well fitted inhibition curve with a large enough effect in the signal ratio in the repeat runs, with a control signal flat; the % refers to the signal ratio; also: potency is read from the fitted curve at half-maximal effect). In outline:
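Stable D2 receptor HEK293 line, 24 h after seeding. Compound preincubated 10 min, then quinpirole (12 nM) with forskolin analogue NKH477 (200 nM), 30 min, room temperature. Detection by time-resolved FRET of cAMP.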

The target in assay [18] is 5-hydroxytryptamine receptor 2A (Homo sapiens) (UniProt P28223). As to the kind of experiment: 5-hydroxytryptamine receptor 2A (HTR2A) small molecule agonists, cell-based qHTS assay (AID 1963587). Also: nearly all actives have a fitted effect of over 30% in size. Summed up: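 HTR2A-CHO cells, plated 18 h at 37 C/5% CO2, dye-loaded 1 h at 37 C; compounds in DMSO added by pin tool (agonist mode). Intracellular calcium flux read as kinetic fluorescence on FDSS over 2 min at 1 s intervals.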
Chain of 5-hydroxytryptamine receptor 2A (Homo sapiens) (P28223 whole entry, looked up): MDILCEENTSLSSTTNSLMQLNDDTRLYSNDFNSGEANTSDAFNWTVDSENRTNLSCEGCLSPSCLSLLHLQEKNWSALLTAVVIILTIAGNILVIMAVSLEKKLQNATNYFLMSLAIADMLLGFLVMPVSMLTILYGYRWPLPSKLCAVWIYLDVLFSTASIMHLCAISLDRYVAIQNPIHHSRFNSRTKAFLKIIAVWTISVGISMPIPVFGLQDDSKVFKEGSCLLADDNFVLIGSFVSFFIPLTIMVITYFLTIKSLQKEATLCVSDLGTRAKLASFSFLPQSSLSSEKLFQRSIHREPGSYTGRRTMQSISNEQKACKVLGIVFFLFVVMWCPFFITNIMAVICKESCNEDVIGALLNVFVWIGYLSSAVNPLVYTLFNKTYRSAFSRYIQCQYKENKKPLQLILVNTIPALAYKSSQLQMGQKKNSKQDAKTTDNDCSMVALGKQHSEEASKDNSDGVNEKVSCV

Assay [19] is described as follows: cAMP Responsive Elements (CRE) small molecule antagonists, cell-based qHTS assay (AID 1963591; active = well fitted inhibition curve with a large enough effect in the signal ratio in the repeat runs, not every such curve was filed as active; the % refers to the signal ratio). In outline: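 Fluorescence intensity from cleaved LiveBLAzer B/G substrate (2 h, room temperature) quantified CRE-bla activity in HEK 293T cells exposed 3 h to compound with 0.25 uM final NKH477.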

Consider eight molecules from PubChem BioAssay (Tox21).

Unmarked numbers belong to inactive results. Records with an inconclusive call do not appear. Activity calls are given as the source filed them. Unless noted, calls follow the shape of the full dose curve.

Chain of KiSS-1 receptor (Homo sapiens) (Q969F8 whole entry, looked up): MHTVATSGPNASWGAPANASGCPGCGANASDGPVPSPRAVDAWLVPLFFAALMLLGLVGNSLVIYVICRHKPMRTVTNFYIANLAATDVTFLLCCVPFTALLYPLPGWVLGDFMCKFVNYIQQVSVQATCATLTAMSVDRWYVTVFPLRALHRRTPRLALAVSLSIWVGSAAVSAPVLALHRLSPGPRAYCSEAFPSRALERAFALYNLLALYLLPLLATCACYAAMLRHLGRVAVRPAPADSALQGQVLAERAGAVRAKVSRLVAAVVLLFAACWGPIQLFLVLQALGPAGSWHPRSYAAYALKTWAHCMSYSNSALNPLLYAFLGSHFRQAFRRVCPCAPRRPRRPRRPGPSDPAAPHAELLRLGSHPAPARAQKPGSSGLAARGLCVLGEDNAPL
Chain of Beta-2 adrenergic receptor (Homo sapiens) (P07550 whole entry, looked up): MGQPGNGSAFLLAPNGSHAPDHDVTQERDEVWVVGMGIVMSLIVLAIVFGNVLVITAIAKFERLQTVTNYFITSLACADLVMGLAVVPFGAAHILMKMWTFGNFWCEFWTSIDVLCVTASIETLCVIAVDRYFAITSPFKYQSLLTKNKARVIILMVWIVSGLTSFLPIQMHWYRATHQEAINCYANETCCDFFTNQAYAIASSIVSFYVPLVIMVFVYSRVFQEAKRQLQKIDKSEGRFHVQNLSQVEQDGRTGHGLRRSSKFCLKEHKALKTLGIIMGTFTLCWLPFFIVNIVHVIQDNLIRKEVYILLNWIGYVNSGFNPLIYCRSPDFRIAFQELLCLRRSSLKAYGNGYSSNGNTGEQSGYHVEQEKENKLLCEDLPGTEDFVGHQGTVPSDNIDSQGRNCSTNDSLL
Chain of Muscarinic acetylcholine receptor M1 (Homo sapiens) (P11229 whole entry, looked up): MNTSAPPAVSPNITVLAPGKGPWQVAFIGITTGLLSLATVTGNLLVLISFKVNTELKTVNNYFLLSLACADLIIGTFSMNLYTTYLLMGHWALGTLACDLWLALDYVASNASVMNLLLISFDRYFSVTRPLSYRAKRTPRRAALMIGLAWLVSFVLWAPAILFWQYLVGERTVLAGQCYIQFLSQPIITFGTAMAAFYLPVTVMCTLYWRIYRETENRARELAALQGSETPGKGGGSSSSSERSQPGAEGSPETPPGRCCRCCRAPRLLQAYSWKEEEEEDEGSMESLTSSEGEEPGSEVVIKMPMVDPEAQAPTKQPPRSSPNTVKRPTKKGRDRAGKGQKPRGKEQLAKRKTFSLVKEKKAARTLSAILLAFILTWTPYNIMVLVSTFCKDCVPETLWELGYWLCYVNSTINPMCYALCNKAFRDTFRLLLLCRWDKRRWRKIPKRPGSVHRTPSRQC
Chain of Gonadotropin-releasing hormone receptor (Homo sapiens) (P30968 whole entry, looked up): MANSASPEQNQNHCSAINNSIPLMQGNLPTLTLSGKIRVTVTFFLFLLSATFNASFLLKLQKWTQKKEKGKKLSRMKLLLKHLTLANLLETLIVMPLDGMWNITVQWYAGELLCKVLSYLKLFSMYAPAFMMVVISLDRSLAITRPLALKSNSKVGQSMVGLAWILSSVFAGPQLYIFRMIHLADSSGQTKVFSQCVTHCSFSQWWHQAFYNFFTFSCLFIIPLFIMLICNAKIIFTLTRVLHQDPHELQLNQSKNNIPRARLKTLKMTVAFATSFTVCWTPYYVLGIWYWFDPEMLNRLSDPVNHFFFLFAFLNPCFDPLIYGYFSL

Consider `O=C(Nc1ccc2c(O)c(N=Nc3ccc(N=Nc4ccc(S(=O)(=O)O)cc4)cc3)c(S(=O)(=O)O)cc2c1)c1ccccc1`, for which, in [1], the Potency is 30.6 µM (active). Also, the Potency entry in assay [2], in [3], in [6], in assay [7], in assay [8] and in assay [9] was “inactive” throughout. Moreover, the Potency result in [10], in [11], in assay [12], in [13], in [14] and in [15] was “inactive” throughout. The Potency entry in [16] and in assay [17] was “inactive” each time. Further, the result in [4] and in assay [5] was inactive.

Consider `O=S1(=O)c2cccc3cccc(c23)N1CCCN1CCN(c2ccc(F)cc2)CC1`, for which the Potency entry in assay [1], in [2], in [3], in [6], in [7] and in assay [8] was “inactive” in each case. Further, the Potency result in assay [9], in assay [10], in assay [18], in assay [12], in assay [13] and in [17] was “inactive” throughout. Besides, the outcome in [4] and in assay [5] was inactive. Moreover, the Potency in assay [14] was 33.5 µM (active).

Consider `CN1CCN(c2cc3c(cc2F)c(=O)c(C(=O)O)cn3-c2ccc(F)cc2)CC1`, for which the Potency in [1] is 1.88 µM (active). The Potency entry in [2], in [3], in assay [6], in assay [7], in assay [8] and in [9] was “inactive” in each case. In addition, the Potency result in [10], in [18], in assay [11], in assay [12], in assay [14] and in assay [16] was “inactive” in each case. The Potency result in assay [17] is “inactive”. Moreover, the result in [4] and in assay [5] was inactive.

For `OC(CCCN1CCCCC1)(c1ccccc1)c1ccccc1`, the Potency entry in assay [1], in assay [2], in assay [3], in [6], in [7] and in assay [8] was “inactive” in each case. The Potency entry in assay [9], in assay [13], in [19], in assay [14], in assay [15] and in assay [16] was “inactive” each time. Moreover, the outcome in assay [4] and in [5] was inactive. Moreover, the Potency in assay [17] was 5.96 µM (active).

Take `CCCCCCCCC(C)=O`: the Potency result in [1], in assay [2], in assay [3], in assay [6], in [7] and in assay [8] was “inactive” throughout. The Potency result in assay [9], in assay [10], in assay [18], in [12], in assay [13] and in [19] was “inactive” each time. Also, the Potency result in assay [16] and in assay [17] was “inactive” each time. Besides, the result in assay [4] and in assay [5] was inactive.

With `CC(=O)[C@H]1CC[C@H]2[C@@H]3C=CC4=CC(=O)CC[C@@]4(C)[C@@H]3CC[C@]12C`, the Potency entry in [1], in assay [2], in assay [3], in assay [6], in assay [7] and in assay [8] was “inactive” throughout. The Potency result in [9], in assay [10], in [18], in assay [12], in assay [19] and in [14] was “inactive” in each case. Further, the Potency result in assay [15] and in assay [16] was “inactive” throughout. Also, the outcome in assay [4] and in [5] was inactive.

As to `CN1CCCN=C1COC(=O)C(O)(c1ccccc1)C1CCCCC1` (stereo not drawn), the Potency entry in assay [1], in assay [2], in [3], in assay [6], in assay [7] and in assay [8] was “inactive” in each case. Besides, the Potency result in [9], in assay [10], in [12], in [19], in assay [14] and in assay [15] was “inactive” each time. Moreover, the Potency result in [16] and in assay [17] was “inactive” each time. Also, the result in [4] and in assay [5] was inactive. The Potency in assay [11] is 0.0116 µM (active).

Take `COc1ccc2nc(SCc3ncc(C)c(OC)c3C)[nH]c2c1`: the Potency result in assay [1], in [2], in assay [3], in assay [6], in assay [7] and in assay [8] was “inactive” throughout. Moreover, the Potency result in assay [9], in [18], in assay [11], in assay [12], in assay [13] and in assay [14] was “inactive” in each case. Further, the Potency result in assay [16] and in [17] was “inactive” in each case. Further, the result in [4] and in [5] was inactive.
